# Measurements: ChEMBL document CHEMBL1961873, “Compounds: GSK PKIS; Assays: Nanosyn kinase panel” (2012)
# What was measured:
# [1] = target: Death-associated protein kinase 1 (Homo sapiens) (UniProt P53355); conditions: at 1 µM;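 further: each value is a mean inhibition figure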
# [2] = target: T1, Serine/threonine-protein kinase DCLK2 (Homo sapiens) (UniProt Q8N568); conditions: at 0.1 µM
# T1 sequence (whole entry): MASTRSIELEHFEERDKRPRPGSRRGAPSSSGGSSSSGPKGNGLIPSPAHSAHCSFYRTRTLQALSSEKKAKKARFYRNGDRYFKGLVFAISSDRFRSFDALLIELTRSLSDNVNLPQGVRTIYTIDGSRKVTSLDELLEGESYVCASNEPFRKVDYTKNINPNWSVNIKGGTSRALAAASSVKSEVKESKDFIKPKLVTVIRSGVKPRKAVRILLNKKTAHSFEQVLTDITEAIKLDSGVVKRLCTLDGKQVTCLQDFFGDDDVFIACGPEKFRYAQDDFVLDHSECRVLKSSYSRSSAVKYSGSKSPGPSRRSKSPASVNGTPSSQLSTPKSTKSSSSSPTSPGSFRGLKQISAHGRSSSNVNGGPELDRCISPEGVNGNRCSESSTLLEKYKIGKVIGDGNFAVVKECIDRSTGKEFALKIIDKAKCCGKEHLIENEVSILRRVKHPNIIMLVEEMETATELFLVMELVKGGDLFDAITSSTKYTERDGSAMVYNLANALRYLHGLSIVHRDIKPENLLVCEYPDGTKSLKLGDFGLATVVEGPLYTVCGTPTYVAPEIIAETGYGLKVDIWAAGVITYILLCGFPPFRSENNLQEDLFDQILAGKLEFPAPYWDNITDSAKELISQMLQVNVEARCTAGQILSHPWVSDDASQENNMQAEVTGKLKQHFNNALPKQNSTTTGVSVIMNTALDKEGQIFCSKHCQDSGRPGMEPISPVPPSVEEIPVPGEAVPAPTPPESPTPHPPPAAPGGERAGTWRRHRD
# [3] = target: T1, Serine/threonine-protein kinase DCLK2 (Homo sapiens); conditions: at 1 µM
# [4] = target: MAP kinase-activated protein kinase 2 (Homo sapiens) (UniProt P49137); conditions: at 0.1 µM
# [5] = target: MAP kinase-activated protein kinase 2 (Homo sapiens) (UniProt P49137); conditions: at 1 µM
# [6] = target: MAP kinase-activated protein kinase 3 (Homo sapiens) (UniProt Q16644); conditions: at 0.1 µM
# [7] = target: MAP kinase-activated protein kinase 3 (Homo sapiens) (UniProt Q16644); conditions: at 1 µM
# [8] = target: Serine/threonine-protein kinase MARK1 (Homo sapiens) (UniProt Q9P0L2); conditions: at 0.1 µM
# [9] = target: Serine/threonine-protein kinase MARK1 (Homo sapiens) (UniProt Q9P0L2); conditions: at 1 µM
# [10] = target: MAP/microtubule affinity-regulating kinase 3 (Homo sapiens) (UniProt P27448); conditions: at 0.1 µM
# [11] = target: MAP/microtubule affinity-regulating kinase 3 (Homo sapiens) (UniProt P27448); conditions: at 1 µM
# [12] = target: T2, MAP/microtubule affinity-regulating kinase 4 (Homo sapiens) (UniProt Q96L34); conditions: at 0.1 µM
# T2 sequence (whole entry): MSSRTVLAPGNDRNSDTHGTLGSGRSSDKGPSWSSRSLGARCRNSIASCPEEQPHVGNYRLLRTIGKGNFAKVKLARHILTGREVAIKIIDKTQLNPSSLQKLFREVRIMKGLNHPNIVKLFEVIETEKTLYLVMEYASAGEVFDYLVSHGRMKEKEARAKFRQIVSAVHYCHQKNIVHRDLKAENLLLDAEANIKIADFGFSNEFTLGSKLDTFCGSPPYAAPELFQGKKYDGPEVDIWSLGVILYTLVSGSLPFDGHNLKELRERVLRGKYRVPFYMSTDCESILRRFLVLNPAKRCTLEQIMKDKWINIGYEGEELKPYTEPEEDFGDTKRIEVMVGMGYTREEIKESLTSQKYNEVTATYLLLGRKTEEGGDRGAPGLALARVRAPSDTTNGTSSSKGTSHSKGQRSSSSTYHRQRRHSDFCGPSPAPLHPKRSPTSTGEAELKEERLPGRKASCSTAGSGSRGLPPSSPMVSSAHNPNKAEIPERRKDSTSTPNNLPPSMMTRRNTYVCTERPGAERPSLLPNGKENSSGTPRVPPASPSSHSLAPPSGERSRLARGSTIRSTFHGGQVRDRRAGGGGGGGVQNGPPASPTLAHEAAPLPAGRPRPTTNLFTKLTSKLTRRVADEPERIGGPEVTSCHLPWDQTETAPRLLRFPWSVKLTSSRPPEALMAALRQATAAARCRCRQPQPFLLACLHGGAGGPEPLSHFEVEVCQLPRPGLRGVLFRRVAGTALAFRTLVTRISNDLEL
# [13] = target: T2, MAP/microtubule affinity-regulating kinase 4 (Homo sapiens); conditions: at 1 µM
# [14] = target: Maternal embryonic leucine zipper kinase (Homo sapiens) (UniProt Q14680); conditions: at 0.1 µM
# [15] = target: Maternal embryonic leucine zipper kinase (Homo sapiens) (UniProt Q14680); conditions: at 1 µM
# [16] = target: MAP kinase-interacting serine/threonine-protein kinase 1 (Homo sapiens) (UniProt Q9BUB5); conditions: at 0.1 µM
# [17] = target: MAP kinase-interacting serine/threonine-protein kinase 1 (Homo sapiens) (UniProt Q9BUB5); conditions: at 1 µM
# [18] = target: MAP kinase-interacting serine/threonine-protein kinase 2 (Homo sapiens) (UniProt Q9HBH9); conditions: at 0.1 µM
# [19] = target: MAP kinase-interacting serine/threonine-protein kinase 2 (Homo sapiens) (UniProt Q9HBH9); conditions: at 1 µM
# [20] = target: Serine/threonine-protein kinase MARK2 (Homo sapiens) (UniProt Q7KZI7); conditions: at 0.1 µM;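 further: mean percent inhibition of PAR-1Balpha kinase activity, reported from the GSK PKIS screen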
# Serine/threonine-protein kinase MARK2 (Homo sapiens), sequence (Q7KZI7 whole entry): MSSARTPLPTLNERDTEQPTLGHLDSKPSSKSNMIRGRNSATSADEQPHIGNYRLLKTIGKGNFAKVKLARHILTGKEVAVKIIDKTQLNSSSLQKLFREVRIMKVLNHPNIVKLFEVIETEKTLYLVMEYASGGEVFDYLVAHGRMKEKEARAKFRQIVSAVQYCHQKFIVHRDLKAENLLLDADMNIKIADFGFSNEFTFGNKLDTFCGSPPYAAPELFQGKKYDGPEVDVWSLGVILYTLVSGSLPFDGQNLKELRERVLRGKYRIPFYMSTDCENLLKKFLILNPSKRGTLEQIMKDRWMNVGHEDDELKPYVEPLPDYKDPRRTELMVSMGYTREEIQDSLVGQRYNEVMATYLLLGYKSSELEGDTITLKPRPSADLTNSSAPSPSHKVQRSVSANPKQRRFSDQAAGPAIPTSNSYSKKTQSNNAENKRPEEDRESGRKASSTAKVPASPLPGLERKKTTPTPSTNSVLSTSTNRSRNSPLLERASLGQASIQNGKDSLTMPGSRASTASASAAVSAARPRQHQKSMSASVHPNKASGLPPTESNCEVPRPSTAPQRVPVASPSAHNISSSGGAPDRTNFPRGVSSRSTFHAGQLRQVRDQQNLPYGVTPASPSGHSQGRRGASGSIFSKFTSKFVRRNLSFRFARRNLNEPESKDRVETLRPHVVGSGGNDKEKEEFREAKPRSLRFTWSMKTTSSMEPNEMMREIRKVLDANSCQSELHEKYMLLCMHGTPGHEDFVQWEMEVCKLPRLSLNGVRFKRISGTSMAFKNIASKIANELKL
# MAP/microtubule affinity-regulating kinase 3 (Homo sapiens), sequence (P27448 whole entry, looked up): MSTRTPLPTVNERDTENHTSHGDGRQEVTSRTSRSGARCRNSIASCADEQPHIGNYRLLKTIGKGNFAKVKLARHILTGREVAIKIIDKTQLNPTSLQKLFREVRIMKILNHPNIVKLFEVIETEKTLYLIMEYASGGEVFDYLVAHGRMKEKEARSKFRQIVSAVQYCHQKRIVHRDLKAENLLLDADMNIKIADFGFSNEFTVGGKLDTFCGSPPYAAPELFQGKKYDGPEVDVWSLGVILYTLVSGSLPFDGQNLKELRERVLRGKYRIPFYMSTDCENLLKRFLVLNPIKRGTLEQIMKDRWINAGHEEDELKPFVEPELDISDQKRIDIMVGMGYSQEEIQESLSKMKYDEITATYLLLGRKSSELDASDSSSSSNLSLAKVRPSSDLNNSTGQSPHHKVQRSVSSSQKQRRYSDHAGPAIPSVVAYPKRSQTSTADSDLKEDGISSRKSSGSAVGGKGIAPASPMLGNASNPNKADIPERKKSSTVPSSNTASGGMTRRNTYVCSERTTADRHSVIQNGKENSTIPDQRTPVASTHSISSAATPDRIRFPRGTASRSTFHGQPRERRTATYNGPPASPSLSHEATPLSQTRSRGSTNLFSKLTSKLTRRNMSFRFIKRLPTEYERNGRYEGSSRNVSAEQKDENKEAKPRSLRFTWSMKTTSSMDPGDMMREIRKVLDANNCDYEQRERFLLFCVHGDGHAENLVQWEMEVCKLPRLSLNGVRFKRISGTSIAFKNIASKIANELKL
# MAP kinase-activated protein kinase 3 (Homo sapiens), sequence (Q16644 whole entry, looked up): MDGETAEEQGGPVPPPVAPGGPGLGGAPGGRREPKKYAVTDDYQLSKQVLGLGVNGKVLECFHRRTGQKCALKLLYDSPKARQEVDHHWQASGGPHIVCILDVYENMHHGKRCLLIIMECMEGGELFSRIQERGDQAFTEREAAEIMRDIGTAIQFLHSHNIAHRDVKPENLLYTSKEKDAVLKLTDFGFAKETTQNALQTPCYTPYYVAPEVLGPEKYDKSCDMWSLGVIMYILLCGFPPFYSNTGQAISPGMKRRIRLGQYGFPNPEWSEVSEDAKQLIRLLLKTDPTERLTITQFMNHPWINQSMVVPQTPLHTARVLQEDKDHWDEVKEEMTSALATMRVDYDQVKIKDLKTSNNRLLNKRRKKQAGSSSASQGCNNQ
# MAP kinase-interacting serine/threonine-protein kinase 2 (Homo sapiens), sequence (Q9HBH9 whole entry, looked up): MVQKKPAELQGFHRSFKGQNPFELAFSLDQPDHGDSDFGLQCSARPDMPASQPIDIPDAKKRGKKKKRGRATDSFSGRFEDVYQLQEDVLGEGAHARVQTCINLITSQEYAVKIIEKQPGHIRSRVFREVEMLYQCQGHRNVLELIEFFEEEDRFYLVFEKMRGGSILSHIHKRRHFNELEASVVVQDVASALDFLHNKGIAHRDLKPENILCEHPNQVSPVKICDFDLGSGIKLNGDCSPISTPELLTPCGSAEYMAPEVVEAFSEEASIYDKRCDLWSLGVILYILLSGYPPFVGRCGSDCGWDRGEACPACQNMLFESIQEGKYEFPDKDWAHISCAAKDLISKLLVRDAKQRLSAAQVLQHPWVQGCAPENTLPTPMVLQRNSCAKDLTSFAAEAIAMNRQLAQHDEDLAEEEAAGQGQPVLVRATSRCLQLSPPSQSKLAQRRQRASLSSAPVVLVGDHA
# MAP kinase-interacting serine/threonine-protein kinase 1 (Homo sapiens), sequence (Q9BUB5 whole entry, looked up): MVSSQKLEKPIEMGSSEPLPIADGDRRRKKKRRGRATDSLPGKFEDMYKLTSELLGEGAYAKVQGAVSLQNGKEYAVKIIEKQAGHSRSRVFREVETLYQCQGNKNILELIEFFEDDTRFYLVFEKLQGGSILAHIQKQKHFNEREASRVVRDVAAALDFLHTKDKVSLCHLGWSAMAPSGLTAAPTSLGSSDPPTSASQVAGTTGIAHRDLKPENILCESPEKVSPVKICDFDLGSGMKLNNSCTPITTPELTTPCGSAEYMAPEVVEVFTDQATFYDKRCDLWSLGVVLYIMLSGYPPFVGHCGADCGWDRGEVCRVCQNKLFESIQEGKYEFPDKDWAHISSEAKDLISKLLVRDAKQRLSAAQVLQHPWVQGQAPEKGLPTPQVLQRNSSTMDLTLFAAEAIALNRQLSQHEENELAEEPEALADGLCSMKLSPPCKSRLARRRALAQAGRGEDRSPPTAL
# Death-associated protein kinase 1 (Homo sapiens), sequence (P53355 whole entry, looked up): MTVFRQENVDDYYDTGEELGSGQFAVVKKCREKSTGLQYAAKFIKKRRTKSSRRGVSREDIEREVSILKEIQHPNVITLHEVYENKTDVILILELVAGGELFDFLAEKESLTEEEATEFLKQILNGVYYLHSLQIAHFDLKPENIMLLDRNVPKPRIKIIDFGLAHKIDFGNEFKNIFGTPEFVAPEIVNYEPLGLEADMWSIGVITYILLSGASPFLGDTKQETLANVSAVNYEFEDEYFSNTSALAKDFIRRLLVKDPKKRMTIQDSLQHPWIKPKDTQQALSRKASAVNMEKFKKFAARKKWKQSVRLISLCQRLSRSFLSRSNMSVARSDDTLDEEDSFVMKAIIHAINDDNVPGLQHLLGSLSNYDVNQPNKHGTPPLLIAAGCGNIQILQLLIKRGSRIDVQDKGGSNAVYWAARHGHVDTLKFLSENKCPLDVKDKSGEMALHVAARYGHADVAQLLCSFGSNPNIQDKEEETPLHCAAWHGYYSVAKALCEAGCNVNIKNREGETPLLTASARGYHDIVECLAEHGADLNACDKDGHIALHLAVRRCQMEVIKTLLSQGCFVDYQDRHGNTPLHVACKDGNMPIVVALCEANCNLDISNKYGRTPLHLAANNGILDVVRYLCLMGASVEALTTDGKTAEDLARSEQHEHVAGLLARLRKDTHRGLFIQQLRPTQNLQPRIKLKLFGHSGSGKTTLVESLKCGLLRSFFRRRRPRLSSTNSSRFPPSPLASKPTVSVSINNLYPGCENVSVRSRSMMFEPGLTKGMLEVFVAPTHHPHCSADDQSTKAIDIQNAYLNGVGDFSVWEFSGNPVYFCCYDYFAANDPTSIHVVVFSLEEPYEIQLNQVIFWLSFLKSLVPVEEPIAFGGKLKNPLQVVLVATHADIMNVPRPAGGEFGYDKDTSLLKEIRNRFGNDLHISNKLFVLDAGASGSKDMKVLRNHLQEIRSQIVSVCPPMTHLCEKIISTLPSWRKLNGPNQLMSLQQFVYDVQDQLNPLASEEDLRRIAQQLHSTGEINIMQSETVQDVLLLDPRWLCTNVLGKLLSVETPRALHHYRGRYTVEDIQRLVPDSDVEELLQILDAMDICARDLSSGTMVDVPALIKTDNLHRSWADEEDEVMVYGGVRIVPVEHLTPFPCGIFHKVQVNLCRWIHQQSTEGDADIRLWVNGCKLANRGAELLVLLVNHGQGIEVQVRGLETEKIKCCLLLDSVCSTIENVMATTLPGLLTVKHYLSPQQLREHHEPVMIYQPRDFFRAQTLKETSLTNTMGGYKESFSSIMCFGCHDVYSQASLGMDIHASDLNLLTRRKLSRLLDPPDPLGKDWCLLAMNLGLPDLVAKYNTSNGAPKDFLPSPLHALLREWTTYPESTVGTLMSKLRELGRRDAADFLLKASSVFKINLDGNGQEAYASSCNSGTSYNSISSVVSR
# Serine/threonine-protein kinase MARK1 (Homo sapiens), sequence (Q9P0L2 whole entry, looked up): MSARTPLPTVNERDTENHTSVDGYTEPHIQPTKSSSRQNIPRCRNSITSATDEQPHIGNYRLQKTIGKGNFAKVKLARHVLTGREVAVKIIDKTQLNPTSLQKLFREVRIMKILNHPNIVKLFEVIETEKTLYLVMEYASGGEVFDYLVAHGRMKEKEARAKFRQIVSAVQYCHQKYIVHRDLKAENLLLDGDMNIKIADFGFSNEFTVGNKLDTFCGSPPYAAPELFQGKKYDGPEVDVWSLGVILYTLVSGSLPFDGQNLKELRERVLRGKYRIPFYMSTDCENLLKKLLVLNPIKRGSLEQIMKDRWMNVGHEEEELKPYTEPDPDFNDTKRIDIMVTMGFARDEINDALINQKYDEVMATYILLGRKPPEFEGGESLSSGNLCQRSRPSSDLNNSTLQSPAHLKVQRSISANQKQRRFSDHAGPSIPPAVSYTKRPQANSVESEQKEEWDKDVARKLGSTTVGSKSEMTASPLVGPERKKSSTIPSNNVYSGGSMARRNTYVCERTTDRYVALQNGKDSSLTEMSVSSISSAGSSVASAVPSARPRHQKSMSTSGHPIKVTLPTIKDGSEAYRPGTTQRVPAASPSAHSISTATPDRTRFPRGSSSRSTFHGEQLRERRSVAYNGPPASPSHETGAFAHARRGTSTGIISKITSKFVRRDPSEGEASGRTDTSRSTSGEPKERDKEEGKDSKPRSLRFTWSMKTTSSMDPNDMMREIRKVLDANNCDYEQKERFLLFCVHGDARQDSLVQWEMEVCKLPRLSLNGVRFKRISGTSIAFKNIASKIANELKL
Structure (SMILES),inhibition [1],inhibition [2],inhibition [3],inhibition [4],inhibition [5],inhibition [6],inhibition [7],inhibition [8],inhibition [9],inhibition [10],inhibition [11],inhibition [12],inhibition [13],inhibition [14],inhibition [15],inhibition [16],inhibition [17],inhibition [18],inhibition [19],inhibition [20]
Nc1nccc(-c2c(-c3ccc(F)cc3)nn3cc(C(F)(F)F)ccc23)n1,1.3%,-1.79%,-1.22%,-0.92%,-1.14%,5.47%,19.9%,-0.24%,-0.05%,-0.09%,-0.99%,-0.15%,-0.03%,0.66%,-0.87%,1.92%,3.98%,0.49%,2.23%,-2.12%
CN(C)CCCn1c(-c2nonc2N)nc2cnccc21,5.9%,0.05%,2.05%,2.54%,1.94%,4.24%,4.17%,3.64%,6.1%,4.25%,3.45%,2.41%,3.46%,6.89%,20.1%,1.87%,5.5%,0.54%,-0.09%,1.6%
COc1cc2ncnc(Nc3ccc4c(cnn4Cc4ccccc4)c3)c2cc1OC,8.23%,-1.15%,0.67%,2.78%,4.35%,6.95%,9.14%,1.12%,3.17%,0.1%,2.6%,1.05%,3.55%,3.54%,8.01%,2.44%,18%,0.99%,17.1%,-0.07%
NS(=O)(=O)c1ccc(NC=C2C(=O)Nc3ccc4ncsc4c32)cc1,24.9%,0.84%,7.25%,2.28%,4.38%,5.09%,5.58%,30.8%,67.3%,17.8%,60.7%,21%,58.7%,62.7%,94.4%,9.09%,39.2%,3.84%,18.1%,14%
COc1cccc(-n2nc(C)c3c(N/N=C(\C)c4ccncc4)ncnc32)c1,-0.72%,-1%,0.33%,0.1%,0.45%,0.03%,0.31%,0.08%,1.32%,-0.48%,0.26%,-0.19%,-0.43%,-0.32%,1.96%,0.47%,1.1%,-0.51%,0.76%,-0.2%
COC(=O)c1ccc2c(c1)C(=Cc1cc(Br)c(O)c(Br)c1)C(=O)N2,-8.17%,1.31%,0.79%,4.54%,7.08%,8.04%,10.5%,1.62%,5.65%,-2.9%,3.71%,0.93%,5.08%,6.21%,22.2%,1.07%,5.73%,2.35%,19%,0.84%
Cc1ccc2c(c1)/C(=N/Nc1ccc(S(N)(=O)=O)cc1)C(=O)N2,1.29%,6.62%,-0.15%,-0.81%,-0.37%,2.9%,1.35%,0.5%,3.86%,-0.22%,3.82%,1.51%,7.46%,-0.41%,6.27%,0.02%,0.54%,-0.44%,0%,-0.42%
COc1ccc(-c2nn3ncccc3c2-c2ccnc(Nc3cccc(C(F)(F)F)c3)n2)cc1,2.26%,-0.87%,-1.41%,1.58%,0.39%,7.94%,23.9%,1.45%,3.55%,0.72%,3.49%,1.29%,1.74%,2.53%,1.64%,1.88%,3.34%,0.77%,1.76%,-0.74%
COc1cccc(-n2ncc3c(N/N=C/c4ccc(S(C)(=O)=O)cc4)ncnc32)c1,-2.35%,-3.49%,-3.25%,-0.57%,-0.87%,-0.21%,-1.31%,0.85%,4.83%,0.34%,4.26%,1.03%,3.52%,3.61%,4.85%,23.2%,34.2%,16.7%,23.9%,0.16%
COc1ccc2ncnc(Nc3ccc(OCc4ccccc4)cc3)c2c1,3.26%,-5.53%,-8.44%,1.42%,-2.28%,2.72%,4.71%,1.85%,3.7%,1.64%,3.15%,0.07%,-0.37%,-0.28%,2.03%,2.24%,7.43%,1.39%,11.3%,0.5%
CN(C)c1cc2c(Nc3ccc4c(cnn4Cc4ccccc4)c3)ncnc2cn1,4%,0.57%,-0.18%,1.53%,1.29%,2.73%,2.81%,2.96%,3.22%,0.52%,-0.35%,1.14%,1.04%,2.68%,2.1%,3.47%,19.4%,3.73%,23%,0.19%
NS(=O)(=O)c1ccc(Nc2cc(-c3cccc(O)c3)n[nH]2)cc1,8.63%,0.84%,0.2%,1.88%,2.79%,4.03%,4.03%,5.12%,11.5%,5.96%,32.5%,3.4%,9.85%,4.37%,7.45%,3.01%,7.14%,0.45%,5.79%,1.86%
NS(=O)(=O)c1cccc(Nc2cc(-c3ccc(F)cc3)n[nH]2)c1,11.9%,0.71%,-0.18%,4.39%,4.71%,9.87%,9.68%,3.98%,17.5%,5.25%,19%,3.62%,20.2%,0.82%,4.1%,2.78%,10.7%,3.32%,13%,1.43%
CCn1c(-c2nonc2N)nc2ccc(F)cc21,10.7%,0.68%,0.5%,2.81%,3.62%,4.6%,5.57%,14.8%,6.7%,2.41%,3.73%,2.45%,1.33%,1.93%,8.51%,3.42%,9.46%,2.9%,9.38%,2.57%
